T1: UNK ZnF1-6 (called full-length) (human, UniProt Q9C0B0 30-357)
T1 sequence: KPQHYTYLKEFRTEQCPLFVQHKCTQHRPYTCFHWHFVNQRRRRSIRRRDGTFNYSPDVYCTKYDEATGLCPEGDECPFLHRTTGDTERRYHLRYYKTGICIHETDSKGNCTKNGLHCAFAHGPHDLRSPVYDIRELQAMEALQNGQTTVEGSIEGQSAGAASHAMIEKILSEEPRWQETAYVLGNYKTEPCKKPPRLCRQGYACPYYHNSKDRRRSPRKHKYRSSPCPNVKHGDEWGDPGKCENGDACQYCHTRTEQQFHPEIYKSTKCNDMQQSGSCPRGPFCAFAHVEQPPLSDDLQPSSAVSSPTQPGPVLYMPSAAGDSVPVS

B1: ENSG00000052841:stop:overlap|stop_codon|ENSG00000052841|stop_codon|NA|stop_codon (ssRNA)
RNA: GGGAGUUCUACAGUCCGACGAUCAGAACCGAAUCCAGACCAUCCAGUGUCACUUAAUGCUGAAGAAGGGACGGCGCUCUCCUUAGUGCACUUCUUCCUUCUCUCUUUCUCUUUACUCAUGCUCUAAAAAAAAAGAAUAAGAAACAACAGAGGAUUGAGCAUCA
B2: chr5:136174412:136174513:+|CDS|ENSG00000113658|unk|total|mutant (ssRNA)
RNA: GGGAGUUCUACAGUCCGACGAUCUAUGUUGGUGGAGAGGUGUAUGCGGAAUGCCUCAGUGACAGCAGCAUAUUUGUACAGAGCCGGAACUGCAACUUUCAUCAUGGCUUUCAUCCCACCACUGUCUGUAAGAUUCCCAGCAGCCAACAGAGGAUUGAGCAUCA
B3: chr8:116846039:116846140:-|3pUTR|ENSG00000164754|msi1|FALSE|bound_elsewhere (ssRNA)
RNA: GGGAGUUCUACAGUCCGACGAUCACAUUCAAUAUGAUGUGCCUGUAAACCAAGGAGUUUUCCCCGUUUGUAAAAAGACAUUGUAGAUAAUUGAAUGUUUGAUUUUAGAAAGGUCAUUAGUUUCUUGUUACACAUUUUGUUAGUCAACAGAGGAUUGAGCAUCA
B4: chrX:129805617:129805718:-|3pUTR|ENSG00000188706|msi1|FALSE|unique (ssRNA)
RNA: GGGAGUUCUACAGUCCGACGAUCUCUUUUCCCAUUAGAUAUAUGUAAGUAGUUGUAGUAGAGAUAAUAAUUGACAUUUCUCGUAGACUACCCAGAAACUUUUUUAAUACCUGUGCCAUUCUCAAUAAGAAUUUAUGAGAUGCCCAACAGAGGAUUGAGCAUCA
B5: chr11:10797513:10797714:-|3pUTR|ENSG00000110321|msi1_unk|FALSE|overlapping (ssRNA)
RNA: GGGAGUUCUACAGUCCGACGAUCUUCUGCAUAAGGUUUUUUUGUAGUGUAAUGUCUUAAUCAUAGUCUACCAUCAAAUAUUUUAGGAGUAUCUUUAAUGUUUAGAUAGUAUAUUAGCAGCAUGCAAUAAUUACAUCAUAAGUUCAACAGAGGAUUGAGCAUCA
B6: chr2:24000049:24000165:+|3pUTR|ENSG00000173960|unk|FALSE|unique (ssRNA)
RNA: GGGAGUUCUACAGUCCGACGAUCGUAGCAUAUGACUGGAAACUAUAUUCAGUGCACUUUCUCCAAAAGACUACCCAGAAAAAUAGACUUAUUUUCAAAUACCAGUUAUCAAGAUAUAUUAAAUAGCUGUAUUGUUUAGAAUCUCAACAGAGGAUUGAGCAUCA
B7: chr6:57184343:57184440:+|3pUTR|ENSG00000112208|msi1_unk|FALSE|overlapping (ssRNA)
RNA: GGGAGUUCUACAGUCCGACGAUCUCUUCAGUUUUGUGAAUAACAAAACUAGCAAUAUUUUAAUUAUCUAUCUAGAGAUUUUUUAGAUUGAAUUCUUGUCUUGUACUAGGAUCUAGCAUAUUUCACUAUUCUGUGGAUGAAUACCAACAGAGGAUUGAGCAUCA
B8: chr13:110149936:110150037:-|3pUTR|ENSG00000187498|msi1|FALSE|unique (ssRNA)
RNA: GGGAGUUCUACAGUCCGACGAUCUUCUUGUAUUAUAAUUAAUUUUCUACCCCCAGAGAUAAAUGUUUGUUUAUAUCACUGUCUAGCUGUUUCAAAAUUUAGGUCCCUUGGUCUGUACAAAUAAUAGCAAUGUAAAAAUGGUUUCAACAGAGGAUUGAGCAUCA
B9: chr12:98549999:98550103:+|3pUTR|ENSG00000120802|unk|total|mutant (ssRNA)
RNA: GGGAGUUCUACAGUCCGACGAUCUGUUUCCCAUACUGUUUUCAGCCUUUUGUUUAUAAUCCGAAAUUGUGAGAAGCUUCAUUCCGUGUUUAAAAAUGUGGGGAGAUAAAUCAGACUUAACAUGUAUGUAAGAUCAAUUCACUUCAACAGAGGAUUGAGCAUCA
B10: chr12:909583:909684:+|3pUTR|ENSG00000060237|unk|FALSE|bound_elsewhere (ssRNA)
RNA: GGGAGUUCUACAGUCCGACGAUCUAGCUCUGUCCUUUACUUAUUGAGACACUUUAACUUUUUCCUUUGUAUUUCCAUUGUAUUAGAUAAAUAAAUGUGAAUGUAAAAUUGUAUAAAUUACUGUACUUGAAUACUUCUGUUUCCCAACAGAGGAUUGAGCAUCA
B11: chr12:98549999:98550103:+|3pUTR|ENSG00000120802|unk|FALSE|unique (ssRNA)
RNA: B9 RNA with C60U, C61A, C83U, C84A

Where a chain is given by its changes, count along the chain named. The full ranking holds about 5,800 sequences; the median of “enrichment r” is about 0.68, and the highest 2% start at about 11. The entries come from a sample that favours the highest values as a whole.

Consider eleven molecules from article PMC12136788.

This assay addresses T1, UNK ZnF1-6 (called full-length). As to the kind of experiment: nsRBNS (natural sequence RNA bind-n-seq); RBNS binding buffer (assumed for nsRBNS): 25 mM Tris pH 7.5, 150 mM KCl, 3 mM MgCl2, 0.01% Triton X-100, 500 ug/ml BSA, 20 U/ml SUPERase-In, 4 C; UNK is unkempt and MSI1 is Musashi-1; names of the RNAs are library labels; protein concentration not given here; high values mean tight binding.
B1 yielded a binding signal of 0.995 enrichment R.

Consider B2, for which the binding signal came to 0.849 enrichment R. Regarding B3, the binding signal worked out at 5.22 enrichment R. As to B4, the binding signal was determined as 101 enrichment R.

On to B5, for which the binding signal stood at 1.96 enrichment R. As for B6, the binding signal is 3.33 enrichment R. The molecule B7 displayed a binding signal of 6.31 enrichment R. Then B8, with 119 enrichment R. B9: the binding signal turned out to be 0.419 enrichment R.

Molecule B10 displayed a binding signal of 12.7 enrichment R. B11 registered a binding signal of 6.12 enrichment R.
